Measured values published in PubChem BioAssay (NCATS).
Values joined by “and” are separate entries in the source; they are usually repeats but may differ in a detail not shown here. Identical values can stand only once. Inconclusive results are not listed. Active and inactive are the calls of the source. Calls follow the shape of the dose curve; as a rule, active = well fitted curve in the direction sought with a large enough effect; inconclusive = small, poorly fitted or top-dose-only effect, or another doubt; inactive = no such curve, though single readings can be large; an effect the other way counts as inactive or inconclusive.

Experiments:
[1] = P-glycoprotein substrates identified in KB-8-5-11 adenocarcinoma cell line, qHTS therapeutic library screen (AID 1346987); also: nearly all actives have a fitted effect of over 65% in size; also: potency is read from the fitted curve at half-maximal effect
Summary of the method: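 Human cervical adenocarcinoma KB-8-5-11 cells, selected in colchicine to over-express P-gp and assayed without it, were exposed for 72 h to titrated compounds. An ATP-based luminescent viability signal gave AC50.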

[2] = Primary qHTS for inhibitors of nuclear receptor binding SET domain protein 2 (NSD2) in an isogenic RCH-ACV NSD2 p.E1099K mutant (9B) (AID 1645876); also: nearly all actives have a fitted effect of over 70% in size; also: potency is read from the fitted curve at half-maximal effect
[3] = Primary qHTS for inhibitors of nuclear receptor binding SET domain protein 2 (NSD2) in an RCH-ACV wild type WT cells (2C) (AID 1645877); also: nearly all actives have a fitted effect of over 70% in size; also: potency is read from the fitted curve at half-maximal effect
[4] = target: Glutathione peroxidase 1 (Homo sapiens) (UniProt P07203); test: Primary qHTS Assay for Inhibitors of Recombinant Selenoprotein Glutathione Peroxidase 1 (GPX1) (AID 1845191); also: nearly all actives have a fitted effect of over 65% in size; as to activity, negative = inhibition: % is scaled to controls: 0 for no effect and ±100 for the full control effect
Summary of the method: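 GR-coupled readout: NADPH consumption tracked by fluorescence, ex 340/em 450 nm, at t=0 and after 15 min at RT. Final mix 10 nM GPX1, 1 mM GSH, 0.5 mM CHP, 0.5 mM NADPH, 100 nM GR, 0.01% BSA, following 30 min enzyme–compound preincubation.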

[5] = target: Phospholipid hydroperoxide glutathione peroxidase GPX4 (Homo sapiens) (UniProt P36969); test: Primary qHTS Assay for Inhibitors of Recombinant Selenoprotein Glutathione Peroxidase 4 (GPX4) (AID 1845192); also: nearly all actives have a fitted effect of over 65% in size; as to activity change, negative = inhibition: % is scaled to controls: 0 for no effect and ±100 for the full control effect
Summary of the method: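 Steps: GPX4 plus compound, 30 min RT; add GR/GSH/NADPH master mix; start with cumene hydroperoxide; read 340/450 nm fluorescence at 0 and 15 min. Finals were 200 nM GPX4, 1 mM GSH, 0.5 mM CHP, 0.5 mM NADPH, 100 nM GR.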

[6] = target: Luciferin 4-monooxygenase (Photinus pyralis) (UniProt P08659); test: Primary firefly luciferase (FLuc) qHTS assay for identification of artifact compounds. (AID 1845220); details: outcome: dose series up to 54.1 µM unless noted; also: nearly all actives have a fitted effect of over 60% in size;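 as to activity change, negative = inhibition: plate controls were DMSO vehicle for no effect and no enzyme for full effect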
Summary of the method: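 Enzymatic FLuc inhibition assay: compounds pre-exposed to luciferin/ATP (10 uM each) for 15 min, then purified P. pyralis enzyme at 10 nM added. Read-out: luminescence at 5 min.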

[7] = tested on: Nanoluciferase (engineered Oplophorus gracilirostris luciferase); test: Primary Nanoluciferase (NLuc) qHTS assay for identification of artifact compounds. (AID 1845222);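 also: NLuc secreted into diluted conditioned medium of S16 cells; 0% = DMSO and -100% = no enzyme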
Summary of the method: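 S16 cell supernatant NLuc, 1:55; cpds qHTS; 15 min RT dark; Nano-Glo substrate 1:100, 5 min; luminescence; Hill fit of % inhibition.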

[8] = tested on: CRL-7250; test: Cytotoxic Profiling of Annotated Libraries Using Quantitative High-Throughput Screening (AID 1296008); details: Five cell lines viability, CellTiter-Glo ATP luminescence, 48-72 h; max response: hits give low values; also: nearly all actives have a fitted effect of over 60% in size; also: potency is read from the fitted curve at half-maximal effect; as to max response: % is scaled to controls: 0 for no effect and ±100 for the full control effect
Summary of the method: (§1)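 Cells exposed to compounds for 48 or 72 hr at 37 degrees Celsius. Viability read as ATP-coupled luminescence with CellTiter-Glo after 10 min at room temperature.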

[9] = tested on: HEK293; test: as above; details: Five cell lines viability, CellTiter-Glo ATP luminescence, 48-72 h; max response: hits give low values
Summary of the method: as §1

[10] = tested on: HaCat; test: as above; details: Five cell lines viability, CellTiter-Glo ATP luminescence, 48-72 h; max response: hits give low values
Summary of the method: as §1

[11] = tested on: NIH3T3; test: as above; details: Five cell lines viability, CellTiter-Glo ATP luminescence, 48-72 h; max response: hits give low values
Summary of the method: as §1

[12] = tested on: C33A; test: Primary qHTS to identify gynecologic anti-cancer compounds using libraries of approved drugs and bioactive compounds (AID 1345084); details: Gynecologic cancer cell panel viability, ATPlite luminescence, 48 h; series mostly up to 57.5 µM; also: nearly all actives have a fitted effect of over 55% in size; also: potency is read from the fitted curve at half-maximal effect
Summary of the method: (§2)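 Luminescence from the ATPlite ATP-monitoring reagent indicates viable cell number; lower signal means cytotoxicity. Cells received compound 16 h after seeding and were exposed for 48 h across five concentrations.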

[13] = tested on: CASKI; test: as above; details: Gynecologic cancer cell panel viability, ATPlite luminescence, 48 h; series mostly up to 57.5 µM
Summary of the method: as §2

[14] = tested on: Es-2; test: as above; details: Gynecologic cancer cell panel viability, ATPlite luminescence, 48 h; series mostly up to 57.5 µM
Summary of the method: as §2

[15] = tested on: HeLa; test: as above; details: Gynecologic cancer cell panel viability, ATPlite luminescence, 48 h; series mostly up to 57.5 µM
Summary of the method: as §2

[16] = tested on: OV90; test: as above; details: Gynecologic cancer cell panel viability, ATPlite luminescence, 48 h; series mostly up to 57.5 µM
Summary of the method: as §2

[17] = tested on: Tov-21-G; test: as above; details: Gynecologic cancer cell panel viability, ATPlite luminescence, 48 h; series mostly up to 57.5 µM
Summary of the method: as §2

[18] = tested on: Hek293T; test: as above; details: Gynecologic cancer cell panel viability, ATPlite luminescence, 48 h, control line for the selectivity index; series mostly up to 57.5 µM
Summary of the method: as §2

[19] = tested on: PA-1; test: as above; details: Gynecologic cancer cell panel viability, ATPlite luminescence, 48 h; series mostly up to 57.5 µM
Summary of the method: as §2

[20] = tested on: Tov112D; test: as above; details: Gynecologic cancer cell panel viability, ATPlite luminescence, 48 h; series mostly up to 57.5 µM
Summary of the method: as §2

Chain of Glutathione peroxidase 1 (Homo sapiens) (P07203 whole entry, looked up): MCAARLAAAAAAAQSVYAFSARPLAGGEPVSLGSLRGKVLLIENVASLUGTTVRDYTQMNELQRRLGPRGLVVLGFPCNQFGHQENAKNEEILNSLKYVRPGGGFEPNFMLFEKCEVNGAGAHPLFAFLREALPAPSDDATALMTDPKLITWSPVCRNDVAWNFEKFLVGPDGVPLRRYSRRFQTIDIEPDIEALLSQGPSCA
Chain of Phospholipid hydroperoxide glutathione peroxidase GPX4 (Homo sapiens) (P36969 whole entry, looked up): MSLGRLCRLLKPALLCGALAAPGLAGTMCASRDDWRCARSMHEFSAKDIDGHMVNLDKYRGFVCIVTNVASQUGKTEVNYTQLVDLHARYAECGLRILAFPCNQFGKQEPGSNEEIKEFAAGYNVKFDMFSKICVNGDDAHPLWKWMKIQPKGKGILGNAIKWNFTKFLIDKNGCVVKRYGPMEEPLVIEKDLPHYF

CC(=O)O[C@@H]1[C@@H](O)[C@H]2O[C@@H]3C=C(C)[C@@H](O)C[C@]3(CO)[C@]1(C)[C@]21CO1
inactive: Potency [4] | Potency [5] | outcome [6] | Potency [7]
active: Potency [1] 904 nM | Potency [2] 450 nM | Potency [3] 358 nM | Potency [8] 1010 nM | Potency [9] 321 nM | Potency [10] 3600 nM | Potency [11] 904 nM | Potency [12] 3550 nM | Potency [13] 3980 nM | Potency [14] 2000 nM | Potency [15] 2510 nM | Potency [16] 1410 nM | Potency [17] 4470 nM

CO[C@@H]1C[C@H](O[C@H]2CC[C@@]3(C)C(CCC4C3CC[C@]3(C)[C@@H](C5=CC(=O)OC5)[C@@H](OC(C)=O)CC43O)C2)O[C@H](C)[C@@H]1O[C@H]1O[C@H](CO[C@@H]2O[C@H](CO)[C@@H](O)[C@H](O)[C@H]2O)[C@@H](O)[C@H](O)[C@H]1O (stereo partly drawn)
inactive: Potency [4] | Potency [5] | activity change, negative = inhibition [6] -3.37% [at 11.6 µM] | activity, negative = inhibition [7] 1.29% [at 11.6 µM] | max response [11] -8.42%
active: Potency [1] 873 nM | Potency [2] 346 nM | Potency [3] 774 nM | Potency [8] 491 nM | Potency [9] 873 nM | Potency [10] 1550 nM | Potency [12] 631 nM | Potency [14] 1260 nM | Potency [15] 1580 nM | Potency [18] 2000 nM | Potency [19] 2000 nM | Potency [17] 794 nM | Potency [20] 316 nM

CC(=O)OC[C@]12C[C@H](OC(=O)CC(C)C)C(C)=C[C@H]1O[C@@H]1[C@H](O)[C@@H](O)[C@@]2(C)[C@]12CO2
inactive: Potency [4] | Potency [5] | outcome [6] | Potency [7]
active: Potency [1] 112 nM | Potency [2] 25.2 nM | Potency [3] 17.8 nM | Potency [8] 142 nM | Potency [9] 25.2 nM | Potency [10] 252 nM | Potency [11] 100 nM | Potency [13] 224 nM | Potency [14] 178 nM | Potency [15] 158 nM | Potency [18] 79.4 nM | Potency [17] 355 nM | Potency [20] 316 nM

CC1=C[C@H]2O[C@@H]3[C@H](O)[C@@H](O)[C@](C)([C@@]2(CO)C[C@@H]1O)[C@]31CO1
inactive: Potency [4] | Potency [5] | outcome [6] | Potency [7]
active: Potency [1] 2060 nM | Potency [2] 728 nM | Potency [3] 515 nM | Potency [8] 5800 nM | Potency [9] 1300 nM | Potency [10] 7310 nM | Potency [12] 10000 nM | Potency [13] 11200 nM | Potency [14] 10000 nM | Potency [15] 12600 nM | Potency [18] 2820 nM | Potency [16] 8910 nM | Potency [19] 3980 nM | Potency [17] 10000 nM

CC[C@H]1C[C@@H]2CC[C@@H](O2)[C@@H](C)C(=O)O[C@H](CC)C[C@H]2CC[C@H](O2)[C@H](C)C(=O)O[C@@H](C)C[C@@H]2CC[C@@H](O2)[C@@H](C)C(=O)O[C@H](CC)C[C@H]2CC[C@H](O2)[C@H](C)C(=O)O1
active: Potency [1] 968 nM | Potency [2] 10.8 nM | Potency [3] 13.6 nM | Potency [8] 385 nM | Potency [9] 21.7 nM | Potency [10] 68.5 nM | Potency [11] 38.5 nM | Potency [12] 224 nM | Potency [13] 447 nM | Potency [14] 501 nM | Potency [15] 562 nM | Potency [18] 355 nM | Potency [16] 89.1 nM | Potency [19] 178 nM
inactive: Potency [4] | Potency [5] | outcome [6] | Potency [7]

C[C@@H]1[C@H](O)[C@@H](C)/C=C/C=C/CC/C=C/C=C/C=C/C=C/[C@H](O[C@H]2O[C@@H](C)[C@H](O)[C@@H](N)[C@H]2O)C[C@@H]2O[C@](O)(C[C@@H](O)[C@H](O)CC[C@@H](O)C[C@@H](O)C[C@@H](O)CC(=O)O[C@H]1C)C[C@H](O)[C@H]2C(=O)O
inactive: Potency [1] | Potency [2] | Potency [4] | Potency [5] | Potency [7] | max response [8] -12.4% | max response [9] 0.0089% | outcome [10] | Potency [12] | Potency [13] | Potency [14] | Potency [15] | Potency [18] | Potency [16] | Potency [19] | Potency [17] | Potency [20]

CN(C)c1cc2c(cc1Sc1nc3c(N)nccc3n1CCNCC(C)(C)C)OCO2
active: Potency [1] 517 nM | Potency [2] 459 nM and 662 nM | Potency [3] 365 nM and 742 nM | Potency [8] 1840 nM | Potency [9] 580 nM | Potency [10] 461 nM | Potency [11] 1030 nM | Potency [18] 1260 nM | Potency [19] 1410 nM | Potency [17] 1410 nM
inactive: Potency [4] | Potency [5] | outcome [6] | Potency [7] | Potency [15] | Potency [20]

O=C(CC1NCCC[C@H]1O)Cn1cnc2cc(Br)c(Cl)cc2c1=O (stereo partly drawn)
inactive: Potency [1] | Potency [4] | Potency [5] | max response [8] -5.15% | max response [9] -10.4% | max response [10] -11.7% | max response [11] -4.52%

CC[C@H]1C2CC3[C@@H]4N(C)c5ccccc5[C@]45C[C@@H]([C@H]2[C@H]5O)N3[C@@H]1O
inactive: Potency [1] | Potency [2] | Potency [3] | Potency [4] | Potency [5] | outcome [6] | Potency [7] | max response [8] -2.01% | max response [9] 0.828% | max response [10] 4.96% | Potency [12] | Potency [13] | Potency [14] | Potency [15] | Potency [18] | Potency [16] | Potency [19] | Potency [17] | Potency [20]

CC1=CC(=O)[C@@H](O)[C@]2(C)C3[C@@H](O)[C@@H]4OC(=O)[C@@H]([C@H]4C)[C@]3(C)C(=O)C[C@@H]12 (stereo partly drawn)
inactive: Potency [4] | Potency [5] | outcome [6] | Potency [7] | Potency [15]
active: Potency [1] 3210 nM | Potency [2] 2260 nM | Potency [3] 2260 nM | Potency [8] 3210 nM | Potency [9] 2860 nM | Potency [10] 11400 nM | Potency [11] 3600 nM | Potency [14] 8910 nM | Potency [19] 2820 nM

CO[C@H]1[C@H](O)[C@H](O[C@H]2CC[C@]3(C=O)C4CC[C@]5(C)[C@H](C6=CC(=O)OC6)CC[C@]5(O)C4CC[C@@H]3C2)O[C@@H](C)[C@@H]1O (stereo partly drawn)
active: Potency [1] 25.2 nM | Potency [2] 15.9 nM | Potency [3] 44.7 nM | Potency [8] 28.2 nM | Potency [9] 50.2 nM | Potency [10] 126 nM | Potency [12] 89.1 nM | Potency [13] 224 nM | Potency [14] 100 nM | Potency [15] 126 nM | Potency [18] 126 nM | Potency [16] 282 nM | Potency [17] 31.6 nM
inactive: Potency [4] | Potency [5] | Potency [7] | max response [11] -5%
